The results in this text go back to PubChem BioAssay AID588342 (National Center for Advancing Translational Sciences (NCATS), 2011).

Molecules are shown by their SMILES. Hit rate of the full screen: of about 360,000 compounds, about 25,000 (6.9%) were called active. Roughly 9% stayed inconclusive and do not appear here. This is one part of a sample in which actives are shown more often than they occur. A number with no mark means an inactive call. Calls come from the whole dose curve; as a rule, active = well fitted inhibition curve with a large enough effect; inconclusive = small, poorly fitted or top-dose-only effect; inactive = flat fitted curve, though single readings scatter.
Potency is the fitted concentration of half-maximal effect.

For the assay, the target named is Luciferin 4-monooxygenase (Photinus pyralis) (UniProt P08659). The assay is described as follows: qHTS profiling assay for firefly luciferase inhibitor/activator using purifed enzyme and Km concentrations of substrates (counterscreen for miR-21 project).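 For activity change, negative = inhibition: plate controls were vehicle for no effect and reference inhibitor for full effect.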 Note: nearly all actives have a fitted effect of over 55% in size. Conditions: purified FLuc, luminescence inhibition; series mostly up to 57.5 µM; activity change, negative = inhibition: at the top concentration. The procedure, abridged: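 Biochemical qHTS of compounds, final roughly 60 µM downward over six points, against 10 nM purified firefly luciferase using Km concentrations of substrates (10 uM D-luciferin, 10 uM ATP) in Tris acetate pH 7.5 buffer; luminescence output.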
Luciferin 4-monooxygenase (Photinus pyralis), sequence (P08659 whole entry, looked up): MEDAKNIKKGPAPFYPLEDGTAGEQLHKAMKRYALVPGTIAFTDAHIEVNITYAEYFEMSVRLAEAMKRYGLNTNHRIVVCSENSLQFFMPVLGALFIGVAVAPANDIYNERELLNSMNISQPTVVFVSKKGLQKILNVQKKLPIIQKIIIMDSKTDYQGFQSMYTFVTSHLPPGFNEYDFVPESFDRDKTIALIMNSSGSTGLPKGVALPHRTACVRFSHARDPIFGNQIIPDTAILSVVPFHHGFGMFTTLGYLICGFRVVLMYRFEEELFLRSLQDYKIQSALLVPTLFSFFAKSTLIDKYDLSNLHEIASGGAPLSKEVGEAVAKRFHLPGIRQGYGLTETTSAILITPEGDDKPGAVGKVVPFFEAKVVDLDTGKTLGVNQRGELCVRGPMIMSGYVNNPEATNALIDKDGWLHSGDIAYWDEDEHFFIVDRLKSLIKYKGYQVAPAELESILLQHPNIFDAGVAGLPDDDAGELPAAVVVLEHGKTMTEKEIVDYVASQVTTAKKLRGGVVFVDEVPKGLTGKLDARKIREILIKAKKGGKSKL
In the case of `Cc1cccc(N(C)C(=O)CS(=O)(=O)c2cccc3nsnc23)c1`, the “activity change, negative = inhibition” value was -0.386%.
For `CC(C)(C)c1csc(NC2=NS(=O)(=O)c3ccccc32)n1`, the Potency is 1.51 µM (active).
For `COC(=O)c1cn(CC(=O)NCc2cccs2)c2ccccc12`, the “activity change, negative = inhibition” value was -12.6%.
For `O=[N+]([O-])c1ccc2nc(-c3ccccn3)[nH]c2c1`, the Potency is 12 µM (active).
Consider `CCOc1ccccc1C1CC(c2cccc(NS(C)(=O)=O)c2)=NN1C(=O)c1ccccc1` (stereo not given), for which the “activity change, negative = inhibition” value was -1.5%.
In the case of `COc1ccc(/C=C(\C#N)c2c[nH]c3ccccc23)cc1`, the Potency was 19 µM (active).
Consider `O=C(CC(O)(C(F)(F)F)C(F)(F)F)Nc1ccc(Cl)c(Cl)c1`, for which the “activity change, negative = inhibition” value was 1.66%.
Still for that read-out and setting: the value for `CN(C)c1ccc(NC(=O)CSc2nc(-c3ccco3)cc(C(F)(F)F)n2)cc1` was 2.16%.
For the molecule `Cc1ccc(-c2nnc3c4ccccc4c(C)nn23)cc1NC(=O)c1cccc(Br)c1`, the “activity change, negative = inhibition” value is 3.27%.
The same measure, in the same setting: the value for `FC(F)(F)c1cccc(NC(=S)Nc2cccc(Cl)c2)c1` was 1.4%; that for `Cc1ccc(NC(=O)CCC(=O)c2ccc(Br)cc2)cc1` was -2.06%; that for `CCOc1ccc(S(=O)(=O)Nc2ccc(S(=O)(=O)Nc3cc(OC)ccc3OC)cc2)cc1` was 1.85%.
Consider `CC(=O)c1ccc(NC(=O)CSC(=S)N2CCCC2)cc1`, for which the “activity change, negative = inhibition” value is -11.5%.
Still for that read-out and setting: the value for `CC(=O)Oc1ccc(-c2nc3c(C)cccc3c(=O)o2)cc1` was -16.3%; that for `CC(=O)c1ccc(S(=O)(=O)N2CCN(C(=O)/C=C/c3ccc4ccccc4n3)CC2)cc1` was 4.51%.
Still for that read-out and setting: the value for `CCn1cc2nc(SCc3cccc(F)c3)n(CCc3ccccc3)c(=O)c2n1` was -12.6%; that for `COc1cccc(/C=C2\SC(=N)N(c3ccc(F)cc3)C2=O)c1` was 2.74%.
Regarding `O=C(CSc1ncc(CO)n1Cc1ccc(Cl)cc1)NCc1ccc(F)cc1`, the “activity change, negative = inhibition” value was -7.26%.
As for `Cc1ccc(OC(=O)CSc2nnc(-c3cccs3)o2)cc1`, the “activity change, negative = inhibition” value was -2.44%.
Same read-out and setting: the value for `COc1ccc(-c2cn3nc(N4CCC(C(=O)Nc5cccc(C)c5C)CC4)sc3n2)cc1` was -1.45%.
Regarding `Cc1ccc(C(=O)NC(=S)Nc2ccccc2C)cc1`, the Potency is 19 µM (active).
Consider `COc1ccccc1C(=O)Nn1c(-c2cccs2)nc2ccccc2c1=O`, for which the “activity change, negative = inhibition” value was 0.184%.
Still for that read-out and setting: the value for `Cc1ccccc1NC(=O)c1cc(S(=O)(=O)Nc2cccc(C(=O)O)c2)ccc1Cl` was -5.3%.
On to `Cc1ccc(NC(=O)c2cc3ccccc3o2)cc1`, for which the Potency was 3.38 µM (active).
As for `Cc1c(NC(=O)Nc2ccc(F)c(Cl)c2)c(=O)n(-c2ccccc2)n1C`, the “activity change, negative = inhibition” value was -0.943%.
The same measure, in the same setting: the value for `COc1ccc(S(=O)(=O)n2nc(C)c(S(=O)(=O)N3CCCCCC3)c2C)cc1` was 4.77%; that for `O=[N+]([O-])c1cccc(C2=NCCS2)c1` was -8.97%.
`CN(C)c1ccc(/C=C/C(=O)c2ccc(O)cc2)cc1[N+](=O)[O-]`: the Potency is 12 µM (active).
Turning to `COc1ccc(C(=O)COC(=O)c2ccc3ccccc3n2)cc1`, the Potency was 21.3 µM (active).
On to `O=C(Nc1nncs1)c1cccc(S(=O)(=O)N2CCCCC2)c1`, for which the “activity change, negative = inhibition” value was -1.04%.
Same read-out and setting: the value for `CC(C)CNC(=O)C(=O)NCc1ccccc1` was 0.285%.
For the molecule `CCSc1nnc(NC(=O)c2ccc(C)cc2)s1`, the Potency is 2.69 µM (active).
As for `COc1ccccc1C(=O)NC(=O)COC(=O)C1CC1`, the Potency is 9.53 µM (active).
On to `COc1ccc(-c2cn3c(n2)sc2cc(C(=O)Nc4ccccc4F)ccc23)cc1`, for which the “activity change, negative = inhibition” value was -7.07%.
The same measure, in the same setting: the value for `O=C1CC(NNc2ccccc2)C(=O)N1c1cccc(Cl)c1` (stereo not given) was -17.8%.
As to `Cc1cccc(S(=O)(=O)c2cn(Cc3ccccc3)c3cc(N4CCOCC4)c(F)cc3c2=O)c1`, the “activity change, negative = inhibition” value is -6.65%.
Still for that read-out and setting: the value for `O=C(CN1CCN(c2nc(-c3ccccc3)cs2)CC1)NCc1ccc2c(c1)OCO2` was -1.74%; that for `O=S(=O)(NCCc1csc(-c2ccccc2)n1)c1cccnc1` was -5.44%; that for `C/C=N/NC(=O)CCCC(=O)N/N=C/C` was -3.72%.
With `Cc1cccc(/C(N)=N/OC(=O)c2ccccc2Cl)c1`, the Potency was 0.757 µM (active).
Still for that read-out and setting: the value for `O=C(O)c1ccccc1CSc1nc2ccccc2s1` was 19 µM (active).
In the case of `COc1ccccc1OCC(=O)O/N=C(\N)c1ccccn1`, the Potency is 19 µM (active).
Regarding `CCN(c1cccc(C)c1)S(=O)(=O)c1ccc(-c2coc(C)n2)cc1`, the “activity change, negative = inhibition” value is -0.211%.
As to `COc1ccc(C)cc1Nc1nc(-c2c(C)[nH]c3ccccc23)cs1`, the Potency is 13.5 µM (active).
For the molecule `CCOc1ccc(C(=O)Nc2cccc(-c3ccc4nncn4n3)c2)cc1`, the Potency was 8.49 µM (active).
Take `Brc1cccc(-c2nnn3c2nc(NC2CCCCC2)c2ccccc23)c1`: the “activity change, negative = inhibition” value was -2.51%.
The same measure, in the same setting: the value for `CCCOc1ccc(NC(=O)C2OC3OC(C)(C)OC3C3OC(C)(C)OC23)cc1` (stereo not given) was 7.57%; that for `CCOc1ccc(CNCCSc2nnnn2C)cc1` was 6.42%.
The same measure, in the same setting: the value for `O=C(Cn1c(COc2ccccc2)nc2ccccc21)Nc1cc(Cl)c(Cl)cc1Cl` was 0.398%.
Turning to `O=C(CNS(=O)(=O)c1ccc2c(c1)OCCCO2)N1CCN(c2ccc(F)cc2)CC1`, the “activity change, negative = inhibition” value is 6.66%.
Still for that read-out and setting: the value for `CC(C)NS(=O)(=O)c1ccc(NC(=O)C2CCCCC2)cc1` was 3.94%.
Same read-out and setting: the value for `CCn1c2ccccc2c2cc(NC(=O)COc3ccc(C)cc3C)ccc21` was -11.2%.
With `Cc1ccc2nc(-c3ccncc3)cc(C(=O)Nc3ccc4c(c3)OCCO4)c2c1`, the “activity change, negative = inhibition” value was -14.4%.
Same read-out and setting: the value for `COc1ccc(CCNC(=O)c2cnc3sc(N4CCCCCC4)nn3c2=O)cc1OC` was -0.514%.
As to `Nc1ncc(S(=O)(=O)Nc2ccc(OC(F)(F)F)cc2)cn1`, the “activity change, negative = inhibition” value is -18.2%.
Same read-out and setting: the value for `O=C(NCc1ccccc1)C1CCN(C(=O)Cc2ccccc2)CC1` was 4.44%.
With `O=C(Cn1ncc2c3ccccc3n(Cc3ccccc3)c2c1=O)NC1CCCCCC1`, the “activity change, negative = inhibition” value is -4.42%.
Regarding `CCc1ccc(NC(=O)C(=O)NNC(=O)c2cccs2)cc1`, the Potency was 16.9 µM (active).
For `Nc1nc(SCC(=O)Nc2ccc(Cl)c([N+](=O)[O-])c2)n[nH]1`, the “activity change, negative = inhibition” value was -12.4%.
As for `O=C(c1cccc(S(=O)(=O)Nc2ccccc2Cl)c1)N1CCN(C(=O)c2ccco2)CC1`, the “activity change, negative = inhibition” value is -4.73%.
Same read-out and setting: the value for `COc1ccc(NC(=O)CN(C)C(=O)/C=C/c2cn(Cc3ccccc3)nc2-c2cccnc2)cc1` was -3.23%; that for `O=C(NCCCNC(=O)c1ccccc1Cl)c1cnccn1` was 0.753%; that for `CCOc1ccc(-c2n[nH]c3c2C(c2ccccc2OC)N(c2ccc(Br)cc2)C3=O)cc1` (stereo not given) was -5.87%.
On to `C=CCN(CC=C)S(=O)(=O)c1ccc(C(=O)Nc2sc3c(c2C(N)=O)CCCCC3)cc1`, for which the “activity change, negative = inhibition” value is -4.48%.
Take `Cc1cccc(-n2c(SCC(N)=O)nc3c(oc4ccccc43)c2=O)c1`: the “activity change, negative = inhibition” value was 1.16%.
